A selection: hits, their analogues and other compounds. The true share with any hit is near 2.6%.
HSP90 refold inh: blocks HSP90-mediated luciferase refolding in reticulocyte lysate; Rabbit reticulocyte lysate, luciferase refolding luminescence, 3 h; inhibition, % at 5.6 µM; 290,000 compounds, 0.91% hits; AID 1789;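 active = inhibition above the screen-wide mean plus 3 SD, computed separately per campaign, cut at about 16% in these data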;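 note: 0% = DMSO wells and 100% = 60 µM geldanamycin wells; inhibitors lower the luminescence because luciferase stays unfolded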
EBV LMP1 NFkB: Epstein-Barr LMP1 NF-kappaB reporter inhibition | LMP1-induced NF-kappaB luciferase reporter cells, luminescence | inhibition, % at 12.5 µM | 350,000 compounds, 0.69% hits | AID 504558; in the data active = inhibition above about 41%; inconclusive = no clear call, values can overlap the other calls;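 note: 0% = neutral control wells and 100% = reference inhibitor control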
TWEAK Fn14 block: inhibitors of TWEAK-Fn14 interaction signaling | TWEAK-stimulated Fn14 reporter cells, luciferase luminescence, 8 h | AID 1159606 | 360,000 compounds, 2% hits | inhibition, % at 10 µM; in the data active = inhibition above about 50%
TROY signal inh: inhibitors of TROY-dependent NF-kB signaling; Q293 LMP1-TROYcd NF-kB luciferase reporter, 4 h; inhibition, % at 10 µM; 360,000 compounds, 0.98% hits; AID 1347056;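 active = compounds whose plate-normalised and pattern-corrected inhibition of the luciferase reporter signal at the single screening dose is 50% or more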
aDG glyco up: increases alpha dystroglycan glycosylation; Pro5-aDG cells, alpha-DG glycosylation AlphaScreen (IIH6); 0% Pro5, 100% B10-LARGE cell signal; activation, % at 10 µM; 360,000 compounds, 0.22% hits;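 active = activation of at least 8% versus controls, or a plate z-score of at least 8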;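 note: Pro5 are CHO cells carrying HIG-tagged alpha-DG that lacks glycosylation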
LGR2 antag: inhibitors of bursicon-induced Drosophila LGR2 receptor cAMP signaling. HEK293 LGR2, CRE-luciferase, bursicon-stimulated, 4 h. inhibition, % at 9.99 µM. 380,000 compounds, 0.35% hits. AID 720647;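 active = drop in luminescence signal, shown as inhibition above about 50% in the replicate tests, limit read from the data, passing the limit was not always enough; inconclusive = probably only some replicates passing the limit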;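 note: agonist challenge used bursicon conditioned medium at about half maximal strength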
Numbers without * were called inactive; u = inconclusive; x = not tested or not shown; ! = not active in a repeat.

SMILES | HSP90 refold inh | EBV LMP1 NFkB | TWEAK Fn14 block | TROY signal inh | aDG glyco up | LGR2 antag
Nc1nc(N)c2cc(Sc3ccc4ccccc4c3)ccc2n1 | 5 | x | 52* | 84* | 1 | 19
C[C@@H](O)C#Cc1ccc([C@@H]2[C@H]3CN(CC4CC4)CCCCN3[C@H]2CO)cc1 | x | x | x | x | x | 2
COc1cc2[nH]c3c(N4CCN(c5ccccn5)CC4)ncnc3c2cc1OC | 0 | -6 | 73* | 38 | -1 | x
Cn1c(C(=O)OCC(=O)NCc2cccs2)cc2sccc21 | -1 | 2 | 0 | -32 | 0 | -19
C[C@H]1CN([C@@H](C)CO)C(=O)c2cccc(NC(=O)Nc3ccc(F)cc3)c2O[C@H]1CN(C)C(=O)NC1CCCCC1 | x | x | x | x | x | -23
Nc1nc(N)nc(-c2cc(Cl)ccc2Cl)n1 | x | 84* | -32 | -4 | 0 | -6
CN(C)CC#Cc1ccc([C@H]2[C@@H](CO)N3C(=O)CN(C(=O)c4cccnc4)C[C@@H]23)cc1 | x | x | x | x | x | 1
C=CCn1c(SCC(=O)Nc2sccc2C(N)=O)nc2ccc(Cl)cc2c1=O | 0 | -10 | 73* | 49 | 3 | x
O=C(O)[C@H]1[C@H](CO)[C@H]2Cn3c(ccc(-c4ccccc4F)c3=O)[C@H]2N1C(=O)c1cnccn1 | x | x | x | x | x | 11
N=c1c[n+](N2CCOCC2)[n-]o1 | 4 | 3 | 72* | 15 | 1 | 10
COc1ccc(NC(=O)Nc2cccc3c2O[C@H](CN(C)Cc2ccc(Cl)c(Cl)c2)[C@@H](C)CN([C@H](C)CO)C3=O)cc1 | x | x | x | x | x | 22
C#CCOCCOCCOCCNc1nc(N2CCN(C(=O)CCCCCCCCCCNC(=O)[C@H](CCCCN)n3cc(C[C@@H](C)CC)nn3)CC2)nc(N2CCN(C(=O)CCCCCCCCCCNC(=O)[C@@H]([C@H](C)O)n3cc(C)nn3)CC2)n1 | x | -35 | 106* | 90* | 0 | x
CCOC(=O)/C(C#N)=C1/C=C(C)NC(c2ccccc2O)=N1 | -1 | -9 | 57* | 54* | 0 | 14
O=C1c2cccc(OCC(=O)N3CCCc4ccccc43)c2CCN1Cc1ccccc1 | 0 | 15 | 6 | -5 | 0 | 13
COc1ccc(-c2cnc(NCc3cc4c(cc3[N+](=O)[O-])OCO4)n2C)cc1 | -1 | 66* | 6 | -20 | 0 | -8
Nc1ncnc(N2CCc3ccccc32)c1[N+](=O)[O-] | -1 | 65* | 84* | 61* | 0 | 15
CN(C)c1ccc(Cc2ccc(N(C)C)cc2)cc1 | x | 5 | 9 | -1 | -1 | -2
CC1(c2ccccc2)CC(C)(C)N2C(=O)C3(C(C#N)=C(N)Oc4cc(O)ccc43)c3cccc1c32 (stereo not drawn) | 4 | 5 | 57* | 33 | 0 | -3
COc1ccc(-c2csc(NC(=O)C3=NN(c4ccccc4)C(=O)CC3)n2)cc1 | 3 | 8 | 88* | 36 | 1 | 11
CC(=O)N1CCCCN2[C@@H](CO)[C@H](c3ccc(-c4cccc(C)c4)cc3)[C@@H]2C1 | x | x | x | x | x | 5
COc1ccc(S(=O)(=O)NNC(=O)C2Cc3c(ccc4ccccc34)O2)cc1 (stereo not drawn) | -1 | 44* | 29 | 30 | 1 | x
Cc1cc(C(=O)Nc2cccc3c2O[C@@H](CN(C)Cc2ccc(C(=O)Nc4ccccc4N)cc2)[C@@H](C)CN([C@@H](C)CO)C3=O)n(C)n1 | x | x | x | x | x | -1
CCCCCc1ccc(-c2cn(Cc3ccc(C(=O)c4ccccc4)cc3)nn2)cc1 | -3 | -30 | 10 | -14 | 0 | -22
O=C(Nc1cccc(Cl)c1)Nc1nnc(-c2ccncc2)s1 | 4 | 11 | 76* | 50* | 0 | 54*
CCOc1ccc(NC2CCN(C(C)=O)CC2)cc1 | 1 | 42* | 0 | -18 | 0 | x
SMILES | HSP90 refold inh | EBV LMP1 NFkB | TWEAK Fn14 block | TROY signal inh | aDG glyco up | LGR2 antag
O=C(NCc1cccnc1)/C(=C\c1ccc(-c2cccc(Cl)c2)o1)S(=O)(=O)c1ccccc1 | 7 | -2 | 104* | 78* | 0 | 87*
CCNC(=S)Nc1cc(OC)c(NC(=O)c2ccco2)cc1OC | -1 | -7 | 16 | -5 | 0 | 0
COc1cc(C(=O)NNC(=O)c2ccc3ccccc3n2)cc(OC)c1OC | x | 9 | -23 | -25 | 0 | -15
O=c1oc2ccc(Br)cc2cc1S(=O)(=O)c1ccc(F)cc1 | 0 | 3 | 91* | 17 | 0 | x
C[C@@H]1CCCCO[C@@H](CN(C)Cc2ccc(C(F)(F)F)cc2)[C@@H](C)CN([C@@H](C)CO)C(=O)c2cc(NS(=O)(=O)c3cn(C)cn3)ccc2O1 | x | x | x | x | x | -1
O=C(NCC[C@@H]1CC[C@@H](NC(=O)C2CCCCC2)[C@@H](CO)O1)Nc1ccc(Cl)cc1 | x | x | x | x | x | 9
NS(=O)(=O)c1ccc(CCNC(=O)/C=C/c2ccc(S(=O)(=O)N3CCOCC3)cc2)cc1 | x | 5 | 84* | -14 | 0 | -2
COc1ccc2c3c(n(C)c2c1)[C@@H](CO)N(Cc1ccccc1F)CC31CN(C(C)=O)C1 | x | x | x | x | x | 4
CC(=O)N1CCC(=NNc2nc3ccccc3s2)CC1 | 8 | -10 | 18 | 21 | 0 | -45
COc1ccccc1CN1[C@H](CO)[C@@H]2c3ccccc3N(C(=O)C3CCOCC3)C[C@@H]21 | x | x | x | x | x | 6
CCCCN1/C(=C/c2ccc3ccccc3[n+]2CC)Sc2ccccc21 | -1 | 52* | 66* | 26 | 8.4* | x
O=C(CC1C[C@H](C(=O)N2CCOCC2)[C@@]2(CCC3CCCC3)c3[nH]c4ccccc4c3CCN2C1=O)NCC12CC3CC(CC(C3)C1)C2 (stereo partly drawn) | x | 12 | 50* | 3 | 0 | 20
Cc1noc(C)c1NC(=O)Nc1ccc2c(c1)C(=O)N([C@H](C)CO)C[C@H](C)[C@H](CN(C)CC1CC1)O2 | x | x | x | x | x | -4
O=C(Nc1ccc(F)cc1)Nc1nnc(COc2ccccc2F)s1 | -3 | 1 | 21 | 57* | 1 | 28
COc1cccc(S(=O)(=O)Nc2ccc3c(c2)OCCO3)c1 | 5 | -2 | 76* | 52* | 0 | 0
O=C(C[C@H]1CC[C@@H]2[C@H](COC[C@@H](O)CN2Cc2cccc(Cl)c2)O1)N1CCOCC1 | x | x | x | x | x | 4
CO[C@H]1CN(C)C(=O)c2ccc(NC(=O)NC(C)C)cc2OC[C@@H](C)N(Cc2ccccn2)C[C@@H]1C | x | x | x | x | x | 10
COc1ccc(Cc2[nH]n3c(=O)c(Cl)c(C)nc3c2-c2ccccc2)cc1 | 0 | -3 | 26 | 69* | 0 | -30

Assay outcomes deposited in PubChem by several laboratories.
